Bioassay records deposited in PubChem by several laboratories.
NSD2 inh – inhibitors of human histone methyltransferase NSD2 | O96028 | NSD2 peptide methylation, AlphaScreen, 120 min | inhibition, % at 12.5 µM | 310,000 compounds, 0.54% hits | AID 743445; in the data active = inhibition above about 50%
UBC9 SUMO inh – blocks human SUMOylation mediated by UBC9; P63279; HTRF SUMOylation assay, SAE1/SAE2 + UBC9, in vitro; inhibition, % at 35 µM; 290,000 compounds, 0.36% hits; in the data active = inhibition above about 50%, passing the limit was not always enough
Target sequence (P63279 whole entry, looked up): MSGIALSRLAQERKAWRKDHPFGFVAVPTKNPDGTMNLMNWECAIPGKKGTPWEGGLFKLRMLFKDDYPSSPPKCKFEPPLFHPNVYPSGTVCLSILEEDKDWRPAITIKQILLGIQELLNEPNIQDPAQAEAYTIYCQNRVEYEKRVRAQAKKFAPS
SIRT5 inh – sirtuin-5 (human) deacylase inhibition; 330,000 compounds, 1.1% hits; inhibition, % at 15 µM; Purified SirT5, succinyl-peptide AMC, trypsin-coupled fluorescence; Q9NXA8; in the data active = inhibition above about 15%
Target sequence (Q9NXA8 whole entry, looked up): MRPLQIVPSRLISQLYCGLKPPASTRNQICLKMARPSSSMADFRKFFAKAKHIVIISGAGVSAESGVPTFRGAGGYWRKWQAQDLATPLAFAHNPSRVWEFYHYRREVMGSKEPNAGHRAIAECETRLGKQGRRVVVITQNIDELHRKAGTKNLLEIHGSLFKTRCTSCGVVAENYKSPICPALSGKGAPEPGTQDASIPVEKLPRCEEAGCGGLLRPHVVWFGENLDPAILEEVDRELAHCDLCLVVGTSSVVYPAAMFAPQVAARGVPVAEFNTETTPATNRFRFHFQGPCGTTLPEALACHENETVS
CASP6 VEID inh – inhibitors of human caspase-6; purified caspase-6, Z-VEID-R110 cleavage fluorescence; inhibition, % at 12.5 µM; 350,000 compounds, 0.53% hits; AID 686996;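 active = mean inhibition across replicates at least about 35%, with every replicate also reaching that limit, limit read from the data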;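 note: 0% = median of neutral control wells and 100% = no fluorescence left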
Active calls of the source: *; . = no result given; + = active, no number; ! = not confirmed by another sample. An excerpt weighted towards active compounds, which were near 1.6% of everything screened.

SMILES | NSD2 inh | UBC9 SUMO inh | SIRT5 inh | CASP6 VEID inh
O=C(N/N=C/c1ccc(-c2ccc(Cl)c(C(=O)O)c2)o1)c1cc2c(ccc3ccccc32)o1 | -3 | 51* | -1 | 32
CC1CCN(C(=O)c2[nH]cnc2C(=O)NCc2ccccc2)CC1 | . | . | 1 | -2
O=C(NC1CCCCC1)N[C@@H]1CC[C@H](CCNS(=O)(=O)c2ccccc2)O[C@H]1CO | . | . | -3 | -1
CCCC(=O)Nc1ccc2c(c1)C(=O)N(C)C[C@H](OC)[C@@H](C)CN(CC1CCCC1)[C@@H](C)CO2 | . | . | 11 | 7
COc1ccc(OC)c(NC(=O)CSc2sc3c(O)cc(=O)[nH]c3c2C#N)c1 | . | 14 | 13 | 43*
Cc1ccc(S(=O)(=O)N(C)C[C@H]2Oc3cc(C#Cc4ccncc4)ccc3S(=O)(=O)N([C@@H](C)CO)C[C@@H]2C)cc1 | . | . | 10 | 0
CCc1nn(CC(=O)NC(C)CCc2ccccc2)c(=O)c2cc3cc(F)ccc3n12 (stereo unspecified) | -8 | 51* | -3 | 4
COc1cccc(-n2c(SCc3cc(=O)oc4cc(O)c(O)cc34)nc3ccccc3c2=O)c1 | 32 | 79* | -4 | 15
Cc1ccn2c(NC3CCCCC3)c(-c3cccc(-c4cccc(Cl)c4)c3)nc2c1 | . | . | 16* | -1
CC(C)(C)c1ccc(C(=O)O/N=C(\N)Cc2cccs2)cc1 | 7 | . | 34* | 3
Cc1ccc(S(=O)(=O)N(C)C[C@H]2OCCCC[C@H](C)Oc3ccc(NS(=O)(=O)c4ccccc4)cc3C(=O)N([C@H](C)CO)C[C@@H]2C)cc1 | . | . | 3 | -2
C[C@H](CO)N1C[C@H](C)[C@H](CN(C)Cc2ccc(Cl)c(Cl)c2)Oc2ccc(NC(=O)Cn3cnnn3)cc2CC1=O | . | . | -4 | 0
N#Cc1ccccc1CN1C(=O)S/C(=C/c2cccn2-c2ccc(C(=O)O)cc2)C1=O | . | 14 | . | .
CCOc1ccccc1NC(=S)N(CCC(C)C)C1CCN(C(C)=O)CC1 | 3 | 14 | 19* | 3
O=C1CNC(=O)/C1=C/c1ccc(Br)cc1 | 18 | 11 | 25* | 2
S=c1[nH]nc(-c2ccco2)n1/N=C/C=C/c1ccco1 | 44 | 95 | . | 70*
CC(=O)N1CCN(c2ccccc2NC(=O)c2ccc(Br)o2)CC1 | 1 | 5 | 27* | 9
O=C(NCCc1ccncc1)[C@@H]1N[C@@H]2c3ccc(/C=C/c4ccccc4)c(=O)n3C[C@@H]2[C@H]1CO | . | . | -59 | 1
C[C@@H]1CCCCO[C@@H](CN(C)CC2CC2)[C@H](C)CN([C@@H](C)CO)C(=O)c2cc(NS(C)(=O)=O)ccc2O1 | . | . | -4 | 1
NNC(=O)Cn1c(-c2ccccc2)cc2ccccc21 | 6 | -15 | 21* | 0
C[C@H]1CCCCO[C@H](CN(C)Cc2ccc(C(F)(F)F)cc2)[C@@H](C)CN([C@@H](C)CO)C(=O)c2cc(NS(=O)(=O)c3cccs3)ccc2O1 | . | . | 16* | 4
COc1ccccc1C#Cc1cnc2c(c1)C(=O)N([C@H](C)CO)C[C@H](C)[C@@H](CN(C)C(=O)CN(C)C)O2 | . | . | 7 | -3
C[C@@H]1CCCCO[C@H](CN(C)Cc2ccccc2)[C@@H](C)CN([C@@H](C)CO)C(=O)c2cc(NC(=O)CCCCCC(=O)Nc3ccccc3N)ccc2O1 | . | . | -2 | -2
Cc1cccc(C(=O)O/N=C(\c2ccccc2)c2cccnc2)c1 | -2 | 4 | -3 | 2
NC(=S)N=Nc1c(O)n(CCCl)c2ccc(Cl)cc12 | -2 | -2 | -1 | -4
SMILES | NSD2 inh | UBC9 SUMO inh | SIRT5 inh | CASP6 VEID inh
COc1ccc(CN2C[C@@H](O)COC[C@H]3O[C@H](CC(=O)NCCN4CCCC4)CC[C@@H]32)cc1 | . | . | 21* | -87
O=C(c1cccc(S(=O)(=O)N2CCCCCC2)c1)N1CCN(c2ccccc2F)CC1 | -3 | 7 | 0 | 48*
C[C@@H]1CN([C@H](C)CO)C(=O)c2cc(NS(=O)(=O)c3ccccc3)ccc2O[C@@H](C)CCCCO[C@@H]1CN(C)Cc1ccc(C(F)(F)F)cc1 | . | . | 0 | -1
CS(=O)(=O)N1Cc2cc(C(=O)O)nc(-c3cccc(-c4ccccc4F)c3)c2[C@H]1CCO | . | . | 4 | 7
O=C(NCC1CCCO1)C(c1ccc(F)cc1)N(CC1CCCO1)C(=O)c1ccc(-c2ccccc2)[nH]1 (stereo unspecified) | 2 | -8 | 2 | 48*
C[C@H](NC(=O)N(C)C[C@H]1OCc2ccccc2-c2ccccc2C(=O)N([C@@H](C)CO)C[C@H]1C)c1ccccc1 | . | . | 1 | 1
COc1ccc2oc(C(=O)N3CCN(c4ncccn4)CC3)c(C)c2c1 | 2 | -10 | 0 | 36*
CC(C)NC(=O)Nc1ccc2c(c1)C(=O)N([C@H](C)CO)C[C@H](C)[C@H](CN(C)Cc1ccc(C(F)(F)F)cc1)OCCCC[C@H](C)O2 | . | . | 6 | 0
O=C(O)/C(=C\c1ccc(Cl)c([N+](=O)[O-])c1)c1ccc(S(=O)(=O)N2CCCCC2)s1 | 7 | 39 | 2 | 31
COc1ccc(S(=O)(=O)Nc2ccc3c(c2)C(=O)N([C@@H](C)CO)C[C@@H](C)[C@@H](CN(C)S(=O)(=O)c2ccccc2)OCCCC[C@@H](C)O3)cc1 | . | . | 20* | 1
O=C(Nc1ccccc1O)c1cc(S(=O)(=O)N2CCOCC2)c(Cl)cc1Cl | 3 | 60* | -1 | 1
COc1ccc(NS(=O)(=O)c2cc(NC(=O)Cc3ccccc3F)ccc2N2CCOCC2)cc1 | 0 | . | . | .
O=C(C[C@H]1C[C@H]2c3cc(NC(=O)C4CCC4)ccc3O[C@H]2[C@H](CO)O1)NCCN1CCCCC1 | . | . | 35* | -4
C[C@H]1CN([C@@H](C)CO)C(=O)c2cc(C#CC3(O)CCCC3)cnc2O[C@@H]1CN(C)C(=O)Cc1ccncc1 | . | . | 0 | -1
NN1C(=O)/C(=C2/Sc3ccccc3N2CCCS(=O)(=O)O)SC1=S | 10 | 13 | 7 | 55*
COc1ccc(S(=O)(=O)Nc2ccc3c(c2)C(=O)N([C@H](C)CO)C[C@@H](C)[C@@H](CN(C)S(=O)(=O)c2ccc(C)cc2)OCCCC[C@H](C)O3)cc1 | . | . | 10 | -1
C[C@@H]1CN([C@@H](C)CO)C(=O)c2cc(-c3cccnc3)cnc2O[C@H]1CN(C)C(=O)Nc1ccc2c(c1)OCO2 | . | . | 32* | -3
CCOC(=O)c1ccc(S(=O)(=O)N2CCC(C(=O)N3CCN(c4ccccc4OC)CC3)CC2)cc1 | 3 | . | 3 | 48*
COc1ccc(S(=O)(=O)Nc2ccc3c(c2)C(=O)N([C@H](C)CO)C[C@H](C)[C@H](CN(C)S(=O)(=O)c2ccc(Cl)cc2)OCCCC[C@H](C)O3)cc1 | . | . | 16* | -1
NC(=O)C1CCN(C2=C(Cl)C(=O)c3ccccc3C2=O)CC1 | 88* | 8 | . | .
C[C@@H]1CN([C@H](C)CO)C(=O)Cc2cc(NC(=O)Nc3ccc4c(c3)OCO4)ccc2O[C@H]1CN(C)CC1CCCCC1 | . | . | 17* | -3
CCCCN1CCN(C(=O)CSc2nc3cccnc3n2C)CC1 | -2 | . | . | .
CO[C@H]1CN(C)C(=O)c2cc(NC(=O)C3CCOCC3)ccc2OC[C@@H](C)N(Cc2nccs2)C[C@@H]1C | . | . | -1 | 1
COc1ccc(S(=O)(=O)N2CCN(CC(=O)c3ccc(O)c(O)c3)CC2)cc1 | + | 1 | 4 | .
C[C@H]1CN([C@@H](C)CO)C(=O)c2cc(C#CCN(C)C)cnc2O[C@H]1CN(C)Cc1ccc(F)cc1 | . | . | -3 | 1
CN(c1ccc(OCC(=O)Nc2cc(Cl)ccc2C(=O)O)cc1)S(=O)(=O)c1ccc(F)cc1 | 8 | . | 1 | 36*
C[C@H](CO)N1C[C@H](C)[C@@H](CN(C)Cc2ccc(-c3ccccc3)cc2)Oc2ncc(C#C[C@@H](C)O)cc2C1=O | . | . | 17*! | -7
